Publication PMC4552634, “A New Set of Chemical Starting Points with Plasmodium falciparum Transmission-Blocking Potential for Antimalarial Drug Discovery” (PLoS ONE, 2015)
The whole screen tested about 13,000 compounds, of which about 3,200 (25%) showed an effect of 50% or more. The list shows a part of the results.

Test system: P. falciparum stage V gametocytes
Parameters: BacTiter-Glo ATP luminescence viability of purified stage V gametocytes in 384-well plates, per cent inhibition versus DMSO
Details: 48 h, 5 µM; inhibitor

First: Nc1nc(N)c(-c2ccccc2)c(=O)[nH]1 [TCMDC-137349]
Second: NS(=O)(=O)c1cccc(-c2ccc3c(=O)[nH]cnc3c2)c1 [TCMDC-136756]
The “% Inhibition” value of the first is lower: 4.514% for the first, 63.64% for the second.

First: CC[C@H](C)CNC(=O)c1ccnc(-c2cccc(CN(C)C3CCN(C)CC3)c2)c1 [TCMDC-134243]
Second: CC[C@H](C)CNC(=O)c1cncc(-c2cccc(CN(C)C3CCN(C)CC3)c2)c1 [TCMDC-134225]
The “% Inhibition” value of the first is lower: -9.422% for the first, 17.67% for the second.

Going from CC(C)CNCc1cccc(-c2ccc(CN(CCCN3CCN(C)CC3)C(=O)CCC3CCCC3)cc2)c1 [TCMDC-140558] to CC(C)CNCc1cccc(-c2cccc(CN(CCCN3CCN(C)CC3)C(=O)CCC3CCCC3)c2)c1 [TCMDC-140554], the “% Inhibition” value rises from 107.6% to 109.3%.

Going from COc1cc(OC)c(OC)cc1CN1CCC2(CC1)CN(Cc1ccc(Cl)c(Cl)c1)C(=O)O2 [TCMDC-132175] to COc1cc(Nc2nccc(N3CCC(NC(=O)Nc4cc(C)ccc4C)C3)n2)cc(OC)c1OC (stereo not shown) [TCMDC-133626], the “% Inhibition” value falls from 23.65% to -44.43%.

Going from CCOc1c(CNCCCNc2cc(=O)c3ccccc3[nH]2)cc(I)cc1C(C)(C)C [TCMDC-140132] to CC(CN(C)C)C(=O)Nc1ccc(-c2csc(-c3nc4ccccc4[nH]3)c2)cc1 (stereo not shown) [TCMDC-132390], the “% Inhibition” value rises from -43.73% to 44.44%.

Going from O=C(Nc1cccc(F)c1)c1ccc(C(=O)NC2CCN(CC3CCCCC3)C2)cc1 (stereo not shown) [TCMDC-136741] to CCNc1cc(C(=O)N[C@@H](Cc2ccc(Cl)cc2)[C@H](O)CNC2CCCCC2)cc(N2CCCCS2(=O)=O)c1 [TCMDC-135201], the “% Inhibition” value rises from 0.01446% to 29.54%.

Going from CC(CN(C)C)C(=O)Nc1cccc(-c2cccc(-c3nc4ccc(F)cc4[nH]3)c2)c1 (stereo not shown) [TCMDC-137104] to CC(CN(C)C)C(=O)Nc1cccc(-c2cccc(-c3nc4ccccc4[nH]3)c2)c1 (stereo not shown) [TCMDC-137101], the “% Inhibition” value rises from -36.15% to 94.09%.

Compared with CC(CN(C)C)C(=O)Nc1ccc(-c2ccc(-c3nc4ccccc4[nH]3)cc2)cc1 (stereo not shown) [TCMDC-137108], CC(CN(C)C)C(=O)Nc1ccc(-c2cccc(-c3nc4ccccc4[nH]3)c2)cc1 (stereo not shown) [TCMDC-137099] is lower in “% Inhibition” value: 88.79% for the first, -5.672% for the second.

First: CC(CN(C)C)C(=O)Nc1cccc(-c2ccc(-c3nc4ccccc4[nH]3)cc2)c1 (stereo not shown) [TCMDC-137107]
Second: O=C(Nc1ccc(-c2cccc(-c3nc4ccccc4[nH]3)c2)cc1)Nc1ccc2c(c1)OCO2 [TCMDC-133168]
The “% Inhibition” value of the first is lower: -47.86% for the first, -6.536% for the second.

First: C#CCNCc1ccc(-c2ccc(-c3nc4cc(C(F)(F)F)ccc4[nH]3)s2)cc1.O=C(O)C(F)(F)F [TCMDC-132805]
Second: Cc1cc(-c2ccc(Cl)cc2)c2c(N)c(C(=O)Nc3ccc(F)cc3)sc2n1 [TCMDC-124117]
The “% Inhibition” value of the first is lower: -48.9% for the first, 40.98% for the second.

Compared with COc1cc(CCON2C(N)=NC(N)=NC2(C)C)cc(OC)c1OC [TCMDC-131368], CC1(C)N=C(N)N=C(N)N1OCCCOc1cccc(C(=O)O)c1 [TCMDC-124025] is higher in “% Inhibition” value: -0.5645% for the first, 22.26% for the second.

Going from CC[C@]1(C)C[C@@H](NC(=O)NC(=O)c2ccc(OC)cc2)[C@]2(C)[C@H](C)CC[C@]3(CCC(=O)[C@H]32)[C@@H](C)[C@@H]1OC(=O)NC(=O)c1ccc(OC)cc1 [TCMDC-139025] to COc1ccc(-c2ccc3c(-c4cccc(S(C)(=O)=O)c4)cnc(N)c3c2)cc1 [TCMDC-134494], the “% Inhibition” value falls from 34.49% to 3.475%.

Going from O=S(=O)(c1cc(Cl)c(Cl)cc1Cl)N1CCCCC(c2ccc(C(F)(F)F)cc2)=N1 [TCMDC-134542] to CS(=O)(=O)c1cccc(-c2cnc(N)c3cc(-c4ccc(F)cc4)ccc23)c1 [TCMDC-134492], the “% Inhibition” value rises from -0.152% to 11.87%.

First: Cc1[nH]c(C)c(-c2ccc(OCc3cc(F)cc(F)c3)nc2)c(=O)c1Br [TCMDC-135683]
Second: Cc1[nH]c(C)c(-c2ccc(OCc3cc(F)cc(F)c3)nc2)c(=O)c1Cl [TCMDC-135676]
The “% Inhibition” value of the first is lower: 58.89% for the first, 67.03% for the second.

First: Cc1[nH]c(C)c(-c2ccc(OCc3ccc(F)cc3)nc2)c(=O)c1Br [TCMDC-135657]
Second: Cc1[nH]c(C)c(-c2ccc(OCc3ccc(OC(F)(F)F)cc3)nc2)c(=O)c1Br [TCMDC-135254]
The “% Inhibition” value of the first is higher: 60.6% for the first, 45.17% for the second.

Compared with N#Cc1ccc(NC(=Nc2ccccc2Br)N(C2CCCCC2)C2CCCCC2)c(O)c1 [TCMDC-140131], C=C[C@H]1CN2CC[C@H]1C[C@H]2[C@H](O)c1ccnc2ccccc12 [TCMDC-123934] is higher in “% Inhibition” value: -34.98% for the first, 4.056% for the second.

Compared with FC(F)(F)CNc1nc(Nc2ccc3ncccc3c2)nc2[nH]ccc12 [TCMDC-132120], CN(C)S(=O)(=O)c1cc(-c2ccc3nccc(-c4cccc(S(N)(=O)=O)c4)c3c2)cnc1N [TCMDC-134230] is higher in “% Inhibition” value: 26.12% for the first, 96.42% for the second.

First: CN(C)c1cccc(CN2CC=C(c3c[nH]c4ccc(Cl)cc34)CC2)c1 [TCMDC-138946]
Second: CS(=O)(=O)c1cccc(-c2cnc(N)c3cc(-c4cccc(F)c4)ccc23)c1 [TCMDC-134493]
The “% Inhibition” value of the first is lower: 8.82% for the first, 8.942% for the second.

Going from NS(=O)(=O)c1cccc(Br)c1 [TCMDC-123819] to Nc1ncnc2cc(-c3cccc(S(N)(=O)=O)c3)sc12 [TCMDC-135294], the “% Inhibition” value falls from -1.825% to -17.5%.

Going from CS(=O)(=O)c1cccc(-c2cnc(N)c3cc(-c4ccc5c(c4)OCO5)ccc23)c1 [TCMDC-134515] to COc1cccc(-c2ccc3c(-c4cccc(S(C)(=O)=O)c4)cnc(N)c3c2)c1 [TCMDC-134495], the “% Inhibition” value rises from -1.728% to 30.55%.

First: NS(=O)(=O)Cc1cccc(-c2ccnc3ccc(-c4cccc(S(N)(=O)=O)c4)cc23)c1 [TCMDC-134159]
Second: NS(=O)(=O)c1cccc(-c2ccc3nccc(-c4cccc(S(N)(=O)=O)c4)c3c2)c1 [TCMDC-138902]
The “% Inhibition” value of the first is lower: 58.63% for the first, 75.33% for the second.

With CN(C)C(CNC(=O)c1cc(-c2ccncc2)c(-c2ccc(NC(=O)Nc3cccc(F)c3)cc2)o1)c1ccccc1 (stereo not shown) [TCMDC-135782] the “% Inhibition” value was 6.274%.
